Reference: PubChem BioAssay (Tox21)
Results filed as inconclusive are left out. Where a call stands in place of a potency, no number is given. More than one record can exist for a structure, and the calls need not agree. Calls of active or inactive are those of the source. Unless noted, calls follow the shape of the dose curve; as a rule, active = well fitted curve in the direction sought with a large enough effect in the repeat runs; inconclusive = weak or mixed curves; inactive = no such curve, though single readings can be large; an effect the other way counts as inactive or inconclusive.

Tests used:
[1] = qHTS assay to identify small molecule agonists of the vitamin D receptor (VDR) signaling pathway - cell viability counter screen (AID 743224); also: nearly all actives have a fitted effect of over 50% in size; also: potency is read from the fitted curve at half-maximal effect
In short: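 Plated VDR-bla cells (4 h, 37C) received compound, incubated 16 h, then LiveBLAzer substrate 2 h RT; CellTiter-Glo added afterwards, luminescence read at 30 min.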

[2] = qHTS assay to identify small molecule antagonists of the vitamin D receptor (VDR) signaling pathway - cell viability counter screen (AID 743225); also: nearly all actives have a fitted effect of over 50% in size
In short: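 Cytotoxicity counter screen read by CellTiter-Glo luminescence (30 min, room temperature) in the same wells as the VDR-bla antagonist readout. HEK 293T VDR-UAS-bla cells had 16 h at 37C with compound and 3 nM (final) 1-alpha,25-dihydroxyvitamin D3, then 2 h with FRET substrate.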

[3] = qHTS assay to identify small molecule agonists of the NFkB signaling pathway - cell viability counter screen (AID 1159515; calls by dose curve; also: nearly all actives have a fitted effect of over 55% in size)
In short: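 Using the same wells as the NFkB reporter read, ME-180 NFkB-bla cells given compounds for 5 hr were assessed for viability via CellTiter-Glo, with luminescence taken after a 30 min room-temperature incubation.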

[4] = qHTS assay to identify small molecule agonists of the endoplasmic reticulum stress response signaling pathway (AID 1159516; active = well fitted activation curve with a large enough effect in the signal ratio in the repeat runs, not every such curve was filed as active; the % refers to the signal ratio)
In short: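 An ESRE-bla HeLa cell assay: compounds were pin-transferred from DMSO onto overnight-plated cells and left 5 hr at 37 C. Substrate was then loaded for 2 hr at room temperature before reading fluorescence at 460 nm and 530 nm.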

[5] = qHTS assay to identify small molecule agonists of the endoplasmic reticulum stress response signaling pathway - cell viability counter screen (AID 1159517; calls by dose curve;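 also: HeLa cells carrying an ER stress response element beta-lactamase reporter; nearly all actives have a fitted effect of over 50% in size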)
In short: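 Luminescence readout: CellTiter-Glo, 30 min RT, same wells as the ESRE-bla reporter read. HeLa ESRE-bla, 1,500 cells/well, o/n 37 C; cpd 5 hr 37 C/5% CO2.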

[6] = qHTS assay to identify small molecule antagonists of the retinoid-related orphan receptor gamma (ROR-gamma) signaling pathway - cell viability counter screen (AID 1159520); also: nearly all actives have a fitted effect of over 50% in size
In short: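 Tet-on ROR gamma CHO cells (1,000/well) were plated 4 hr, given compounds in DMSO for 2 hr at 37 C, then induced with 1 uM final doxycycline for 16 hr. Viability was read as ATP by CellTiter-Glo luminescence after 30 min.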

[7] = molecular target: Nuclear receptor ROR-gamma (Homo sapiens) (UniProt P51449); test: qHTS assay to identify small molecule antagonists of the retinoid-related orphan receptor gamma (ROR-gamma) signaling pathway (AID 1159521)
In short: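 Antagonist read-out: drop in luminescence (ONE-Glo) from an RORE-LUC reporter in CHO cells with doxycycline-inducible ROR-gamma; 2 hr compound pretreatment, 1 uM doxycycline, 16 hr incubation at 37 C.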

[8] = qHTS assay to identify small molecule agonists of the AP-1 signaling pathway - cell viability counter screen (AID 1159525; calls by dose curve; also: nearly all actives have a fitted effect of over 55% in size)
In short: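 ME-180 AP-1-bla, 2500 cells/well, Opti-MEM + 0.5% dialyzed FBS; overnight 37 °C; cpd 15-pt titration, 5 h 37 °C; CellTiter-Glo 30 min RT; luminescence read; normalised to TOAB and DMSO controls.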

[9] = qHTS assay to identify small molecule agonists of the AP-1 signaling pathway (AID 1159526; calls by dose curve)
[10] = molecular target: Retinoic acid receptor RXR-alpha (Homo sapiens) (UniProt P19793); test: qHTS assay to identify small molecule agonists of the RXR signaling pathway (AID 1159527; calls by dose curve; also: nearly all actives have a fitted effect of over 35% in size; also: potency is read from the fitted curve at half-maximal effect)
In short: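 Agonist-mode beta-lactamase reporter assay: HEK 293T RXR-alpha-UAS-bla cells treated 16 hr at 37 C with compounds, 9-cis retinoic acid as positive control. LiveBLAzer FRET substrate, 405 nm excitation, 460/530 nm emission.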

[11] = qHTS assay to identify small molecule agonists of the RXR signaling pathway - cell viability counter screen (AID 1159529); also: nearly all actives have a fitted effect of over 50% in size
In short: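 CellTiter-Glo luminescence gave viability in the wells also read for beta-lactamase. Cells (RXR-alpha-UAS-bla HEK 293T, 2% charcoal-stripped FBS medium) had 5 hr plating, then 16 hr compound exposure at 37 C; tetraoctyl ammonium bromide served as positive control.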

[12] = qHTS assay to identify small molecule antagonists of the retinoid acid receptor (RAR) signaling pathway - cell viability counter screen (AID 1159551); also: nearly all actives have a fitted effect of over 35% in size
In short: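 Retinol-stimulated (1 uM final) C3RL4 cells, compound 6 h, 37 C; readout CellTiter-Glo luminescence (ATP) after 30 min RT incubation.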

[13] = qHTS assay to identify small molecule antagonists of the retinoic acid receptor (RAR) signaling pathway (AID 1159552; also: nearly all actives have a fitted effect of over 50% in size)
In short: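 Luminescent RARE reporter read-out in C3RL4 cells: 6 hr co-treatment at 37 C of test compounds with retinol at 1 uM final. Cells plated overnight beforehand; luciferase reagent incubated 30 min at room temperature before reading.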

[14] = qHTS assay to identify small molecule antagonists of the estrogen related receptor (ERR) signaling pathway - cell viability counter screen (AID 1224818);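 also: viability measured after 17.5 h of compound exposure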
In short: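 After a 6 h pre-incubation, ERR cells were dosed by pin tool with compounds, positive/negative controls or DMSO alone. Following 17.5 h at 37 C and 30 min with CellTiter-Fluor, fluorescence was recorded.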

[15] = qHTS assay to identify small molecule antagonists of the estrogen related receptor signaling pathway with the pleiotropic PPARgamma coactivator (PGC) cell viability counter screen (AID 1224822;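 also: viability read after 17.5 h compound exposure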)
In short: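 PGC/ERR cells were plated at 2,000 per well and allowed 6 h to settle before compound addition. Following 17.5 h at 37 C, CellTiter-Fluor reagent was added and fluorescence was read 30 min later.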

[16] = qHTS assay to identify small molecule agonists of the retinoic acid receptor (RAR) signaling pathway (AID 1159553); details: C3RL4 RARE luciferase reporter, agonist, 6 h; activation: at 73.3 µM (top of the series) unless noted; also: potency is read from the fitted curve at half-maximal effect
In short: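 Reporter readout comes from luciferase under RARE control in C3RL4 cells; compound exposure lasts 6 hr at 37 C in 5% CO2, and luminescence is recorded following a 30 min room-temperature incubation with reagent.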

Sequence of Retinoic acid receptor RXR-alpha (Homo sapiens) (P19793 whole entry, looked up): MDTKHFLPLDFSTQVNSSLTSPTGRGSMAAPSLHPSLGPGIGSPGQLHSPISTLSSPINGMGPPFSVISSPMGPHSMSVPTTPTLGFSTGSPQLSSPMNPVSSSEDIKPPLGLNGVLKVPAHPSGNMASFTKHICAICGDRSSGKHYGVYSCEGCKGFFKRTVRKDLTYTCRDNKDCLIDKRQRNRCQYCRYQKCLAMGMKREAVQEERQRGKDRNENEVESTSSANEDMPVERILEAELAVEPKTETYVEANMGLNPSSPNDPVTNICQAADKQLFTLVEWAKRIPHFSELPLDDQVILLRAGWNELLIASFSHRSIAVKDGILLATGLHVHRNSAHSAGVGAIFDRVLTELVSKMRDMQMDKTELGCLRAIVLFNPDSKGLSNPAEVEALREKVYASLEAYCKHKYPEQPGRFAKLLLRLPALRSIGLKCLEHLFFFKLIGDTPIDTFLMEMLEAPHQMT

Structure (SMILES)	Potency [1]	Potency [2]	Potency [3]	Potency [4]	Potency [5]	Potency [6]	Potency [7]	Potency [8]	Potency [9]	Potency [10]	Potency [11]	Potency [12]	Potency [13]	outcome [14]	outcome [15]	Potency [16]
O=C(O)CCCC(=O)O	inactive	inactive	inactive	inactive	inactive	inactive	inactive	inactive	inactive	inactive	inactive	inactive	inactive			
C[N+](C)(C)CCO	inactive	inactive	inactive	inactive	inactive	inactive	inactive	inactive	inactive	inactive		inactive		inactive	inactive	
CC(C)[C@@H]1CC[C@@H](C)CC1=O	inactive	inactive	inactive	inactive	inactive	inactive		inactive	inactive	inactive	inactive	inactive				
CCCN1C=CN(C)C1	inactive	inactive	inactive	inactive	inactive	inactive		inactive	inactive	inactive	inactive	inactive				
CC(=O)O[C@]1(C(C)=O)CC[C@H]2[C@@H]3C=C(Cl)C4=CC(=O)CC[C@]4(C)[C@H]3CC[C@@]21C	43.6 µM (active) and inactive	inactive	inactive	inactive	inactive	inactive		inactive				inactive				inactive
CC(=O)[C@@]1(O)CC[C@H]2[C@@H]3C[C@H](C)C4=CC(=O)C=C[C@]4(C)[C@@]3(F)[C@@H](O)C[C@@]21C	inactive	inactive	inactive	inactive	inactive	inactive		inactive	inactive	inactive		inactive	inactive			
COC(=O)C(C)Oc1ccc(Oc2ncc(C(F)(F)F)cc2Cl)cc1 (centres undefined)	inactive	inactive	inactive	inactive	inactive	inactive	inactive	inactive	inactive			inactive				
OC[C@H]1O[C@@H]2O[C@H]3[C@H](O)[C@@H](O)[C@@H](O[C@H]4[C@H](O)[C@@H](O)[C@@H](O[C@H]5[C@H](O)[C@@H](O)[C@@H](O[C@H]6[C@H](O)[C@@H](O)[C@@H](O[C@H]7[C@H](O)[C@@H](O)[C@@H](O[C@H]1[C@H](O)[C@H]2O)O[C@@H]7CO)O[C@@H]6CO)O[C@@H]5CO)O[C@@H]4CO)O[C@@H]3CO	inactive	inactive	inactive	inactive	inactive	inactive	inactive	inactive	inactive		inactive	inactive	inactive			
c1ccc2c(c1)ccc1ncccc12	inactive	inactive	inactive	inactive	inactive	inactive	inactive	inactive	inactive		inactive	inactive	inactive			
Nc1ccc(N)c(Cl)c1	inactive	inactive	inactive	inactive	inactive	inactive				inactive		inactive	inactive			
CC1(C)O[C@@H]2C[C@H]3[C@@H]4C[C@H](F)C5=CC(=O)C=C[C@]5(C)[C@@]4(F)[C@@H](O)C[C@]3(C)[C@]2(C(=O)CO)O1	inactive	inactive	inactive	inactive	inactive	inactive		inactive	inactive		inactive	inactive	inactive			
C=C[C@H]1CN2CC[C@H]1C[C@@H]2[C@@H](O)c1ccnc2ccc(OC)cc12			inactive	inactive	inactive	inactive		inactive	inactive	inactive		inactive				
Cc1ccc(C(C)(C)C)c(O)c1	inactive	inactive	inactive	inactive	inactive	inactive	inactive			inactive						
CCCCCCC(C)O (centres undefined)	inactive	inactive	inactive	inactive	inactive	inactive	inactive	inactive	inactive	17.7 µM (active) and inactive		inactive				
O=C1CCc2ccccc2O1	inactive	inactive	inactive	inactive	inactive	inactive		inactive	inactive	inactive	inactive	inactive				
CCCCCCCCCCCCO	inactive	inactive	inactive	inactive	inactive	inactive	inactive	inactive	inactive		inactive	inactive	inactive			inactive
CCCOCCO	inactive	inactive	inactive	inactive	inactive	inactive		inactive	inactive	inactive	inactive	inactive	inactive			inactive
Cc1ccc2c(c1)C(=O)OC2=O	inactive	inactive	inactive	inactive	inactive	inactive		inactive	inactive	inactive		inactive	inactive			
[Na+]	inactive	inactive	inactive	inactive	inactive	inactive		inactive	inactive	inactive		inactive				
NCCS(=O)(=O)O	inactive	inactive	inactive		inactive	inactive	inactive	inactive	inactive	inactive	inactive	inactive	inactive	inactive	inactive	28.4 µM (active) and inactive
COC(=O)CC(=O)OC	inactive	inactive	inactive	inactive	inactive	inactive		inactive	inactive	inactive	inactive	inactive	inactive			
